Where “and” joins values, the source holds several entries; their conditions need not be identical. Equal values may be shown once. In all, about 5,500 compounds went through this assay and about 2,000 (36%) were called active. Roughly 18% stayed inconclusive and do not appear here. Cut-off read from the data, not from the text of the source: active = normalized growth mostly below about 0.91 (no sharp cut-off); inconclusive = no clear call, values can overlap the other calls; inactive = mostly above about 0.92. Some of the results follow.
Assay: chemical genetic growth profiling, strain panel (AID 1159580);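 note: tested at 20 µM; growth read once vehicle control cultures reached saturation at 30 °C; 1 = growth at the plate median or of vehicle wells; lower values mean less growth of the strain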
Conditions: S. cerevisiae deletion strains, growth OD

Measured: normalized growth

O=C(O[C@@H]1Cc2c(O)cc(O)cc2O[C@@H]1c1cc(O)c(O)c(O)c1)c1cc(O)c(O)c(O)c1
inactive: locus YBR021W, strain FUR4, stronger effect = lower value 1.01 | locus YBR171W, strain sec66, stronger effect = lower value 0.976 | locus YCL016C, strain dcc1, stronger effect = lower value 0.934 | locus YCL069W, strain vba3, stronger effect = lower value 0.94 | locus YCR088W, strain abp1, stronger effect = lower value 1.01 | locus YDL005C, strain med2, stronger effect = lower value 0.994 | locus YDL040C, strain nat1, stronger effect = lower value 0.979 | locus YDL185W, strain tfp1, stronger effect = lower value 0.994 | locus YDR001C, strain nth1, stronger effect = lower value 1 | locus YDR101C, strain arx1, stronger effect = lower value 0.966 | locus YDR159W, strain sac3, stronger effect = lower value 1.02 | locus YDR195W, strain ref2 0.905 | locus YDR318W, strain mcm21, stronger effect = lower value 0.951 | locus YDR392W, strain spt3, stronger effect = lower value 0.931 | locus YEL061C, strain CIN8 (second series), stronger effect = lower value 0.982 | locus YER016W, strain bim1, stronger effect = lower value 0.978 | locus YER110C, stronger effect = lower value 1.03 | locus YER155C, strain BEM2 (second series), stronger effect = lower value 0.893 | locus YER155C, strain BEM2, stronger effect = lower value 0.955 | locus YGL078C, strain dbp3, stronger effect = lower value 1.01 | locus YGL167C, strain pmr1, stronger effect = lower value 0.981 | locus YGL227W, strain vid30, stronger effect = lower value 1.02 | locus YGL240W, strain doc1, stronger effect = lower value 0.961 | locus YGR078C, strain PAC10, stronger effect = lower value 0.865 | locus YGR252W, strain gcn5, stronger effect = lower value 0.864 | locus YHR079C, strain IRE1 (second series), stronger effect = lower value 0.999 | locus YHR079C, strain IRE1, stronger effect = lower value 1.03 | locus YHR094C, strain hxt1, stronger effect = lower value 1.01 | locus YIL125W, strain kgd1, stronger effect = lower value 1 | locus YIR030C, strain dcg1, stronger effect = lower value 0.999 | locus YJL092W, strain hpr5, stronger effect = lower value 0.986 | locus YJL115W, strain asf1, stronger effect = lower value 0.988 | locus YJL129C, strain trk1, stronger effect = lower value 1.02 | locus YJL154C, strain vps35, stronger effect = lower value 0.992 | locus YJL168C, strain set2, stronger effect = lower value 0.998 | locus YJR066W, strain TOR1, stronger effect = lower value 0.936
0.148 (active) and 1.01 (inactive): locus YJL095W, strain BCK1, stronger effect = lower value
active: locus YAL021C, strain ccr4, stronger effect = lower value 0.284 | locus YAL026C, strain drs2, stronger effect = lower value 0.781 | locus YAL030W, strain snc1, stronger effect = lower value 0.874 | locus YBL061C, strain skt5, stronger effect = lower value 0.77 | locus YBR009C, strain hhf1, stronger effect = lower value 0.823 | locus YBR023C, strain chs3, stronger effect = lower value 0.746 | locus YBR229C, strain ROT2, stronger effect = lower value 0.889 | locus YBR231C, strain swc5, stronger effect = lower value 0.688 | locus YBR279W, strain paf1, stronger effect = lower value 0.821 | locus YCL011C, strain gbp2, stronger effect = lower value 0.855 | locus YCL029C, strain bik1, stronger effect = lower value 0.866 | locus YCL061C, strain MRC1, stronger effect = lower value 0.913 | locus YDL035C, strain GPR1, stronger effect = lower value 0.333 | locus YDL074C, strain BRE1, stronger effect = lower value 0.576 | locus YDL101C, strain DUN1, stronger effect = lower value 0.385 | locus YDL192W, strain arf1, stronger effect = lower value 0.872 | locus YDR069C, strain doa4, stronger effect = lower value 0.413 | locus YDR137W, strain rgp1, stronger effect = lower value 0.839 | locus YDR162C, strain NBP2, stronger effect = lower value 0.14 | locus YDR297W, strain sur2, stronger effect = lower value 0.832 | locus YDR334W, strain swr1, stronger effect = lower value 0.837 | locus YDR335W, strain msn5, stronger effect = lower value 0.879 | locus YDR388W, stronger effect = lower value 0.929 | locus YDR502C, strain sam2, stronger effect = lower value 0.855 | locus YEL003W, strain gim4, stronger effect = lower value 0.85 | locus YEL037C, strain rad23, stronger effect = lower value 0.905 | locus YER015W, strain faa2, stronger effect = lower value 0.682 | locus YER111C, strain swi4, stronger effect = lower value 0.845 | locus YER167W, strain BCK2, stronger effect = lower value 0.801 | locus YFR010W, strain ubp6, stronger effect = lower value 0.865 | locus YGL086W, strain mad1, stronger effect = lower value 0.776 | locus YGL173C, strain kem1, stronger effect = lower value 0.567 | locus YGL248W, strain PDE1, stronger effect = lower value 0.536 | locus YGL253W, strain hxk2, stronger effect = lower value 0.794 | locus YGR135W, strain pre9, stronger effect = lower value 0.861 | locus YHR013C, strain ard1, stronger effect = lower value 0.663 | locus YHR027C, strain rpn1, stronger effect = lower value 0.52 | locus YHR129C, strain ARP1, stronger effect = lower value 0.586 | locus YHR142W, strain chs7, stronger effect = lower value 0.749 | locus YHR200W, strain rpn10, stronger effect = lower value 0.855 | locus YIL066C, strain RNR3, stronger effect = lower value 0.176 | locus YIL073C, strain SPO22, stronger effect = lower value 0.226 | locus YJL095W, strain BCK1 (second series), stronger effect = lower value 0.882 | locus YJL134W, strain LCB3, stronger effect = lower value 0.914 | locus YJL164C, strain tpk1, stronger effect = lower value 0.808 | locus YJL166W, strain qcr8, stronger effect = lower value 0.744 | locus YJL187C, strain SWE1 (second series), stronger effect = lower value 0.29 | locus YJL187C, strain SWE1, stronger effect = lower value 0.837 | locus YJR043C, strain POL32, stronger effect = lower value 0.317 | locus YJR075W, strain HOC1, stronger effect = lower value 0.704
0.798 (active) and 1.02 (inactive): locus YHR030C, strain SLT2, stronger effect = lower value
